# Screens: PubChem BioAssay, National Center for Advancing Translational Sciences (NCATS)
# This is a sample that favours compounds with a hit; in the whole collection about 14% have one here.
# Giardia FBPA inh-1 – inhibitors of Giardia lamblia fructose-1,6-bisphosphate aldolase. A8B2U2. purified Giardia FBPA. Potency, µM (series often up to 59.6 µM), for the others: at the highest dose activity, negative = inhibition, actives largely listed as inhibitors. 290,000 tested, 0.71% active; also: potency is read from the fitted curve at half-maximal effect; % is scaled to controls: 0 for no effect and ±100 for the full control effect; nearly all actives have a fitted effect of over 55% in size
# Target sequence (A8B2U2 whole entry, looked up): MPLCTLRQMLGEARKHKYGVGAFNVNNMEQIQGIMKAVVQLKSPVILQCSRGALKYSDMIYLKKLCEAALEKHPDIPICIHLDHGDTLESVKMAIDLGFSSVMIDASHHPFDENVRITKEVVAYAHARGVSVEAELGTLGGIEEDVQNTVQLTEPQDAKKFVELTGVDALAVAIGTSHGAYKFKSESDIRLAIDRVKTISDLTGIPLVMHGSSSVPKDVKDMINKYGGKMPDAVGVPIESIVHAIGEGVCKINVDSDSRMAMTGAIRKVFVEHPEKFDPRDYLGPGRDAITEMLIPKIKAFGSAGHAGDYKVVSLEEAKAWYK
#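 40 nM FBPA preincubated 10 min at RT with compound (up to 57.5 uM final), then substrate plus GAPDH/TPI/NAD/arsenate coupling and diaphorase/resazurin added. Fluorescence read after 20 min at RT, 525/598 nm.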
# LmPK inhibitor – LmPK (Leishmania mexicana) enzyme inhibition. AID 1721. purified LmPK, Kinase-Glo ATP luminescence, 1 h. Q27686. Potency, µM (titrated, usually from 57.5 µM), without a hit: top-dose activity change, negative = inhibition, hits mostly inhibitors. 290,000 tested, 0.37% active; also: potency is read from the fitted curve at half-maximal effect; % is scaled to controls: 0 for no effect and ±100 for the full control effect
#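 Purified LmPK (0.1 nM) converted ADP (0.1 mM) to ATP with PEP (0.5 mM) in imidazole buffer pH 7.2 with KCl and MgCl2, 1 h at room temperature. ATP was read by Kinase-Glo luminescence; data normalized to uninhibited and no-enzyme controls.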
# Shiga toxin inh – blocks Shiga toxin action in Vero cells; AID 2315; Vero cells, Shiga toxin protein synthesis inhibition reporter; inhibition, % at 38.7 µM; 290,000 tested, 9.2% active; in the data active = inhibition mostly above about 28%, no sharp cut-off; inactive = mostly below about 43%; also: 0% is about no effect
# NS1 function inh – influenza NS1 inhibition | Potency, µM (series often up to 46.1 µM), for inactives: at the top dose activity, positive = more growth | 270,000 tested, 0.4% active; calls by dose curve; also: potency is read from the fitted curve at half-maximal effect; actives are rising curves; nearly all actives have a fitted effect of over 50% in size
#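 Read-out: OD600 growth recovery of NS1-expressing budding yeast. Cells grown overnight at 30C in -URA glucose medium, washed, resuspended and diluted 1:100 in 2% galactose assay medium, pH 6.0. Same strain lacking NS1 served as positive control.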
# Cycloheximide cs – counter-screen for Shiga toxin inhibitors: cycloheximide protein synthesis inhibition; 300,000 tested, 12% active; cell reporter, cycloheximide protein synthesis inhibition counterscreen; max response, %; in the data active = max response mostly above about 13%, no sharp cut-off; inactive = mostly below about 14%; also: read at 38.3 µM for the half of the compounds with a filed dose; 0% is about no effect
# Giardia growth – Giardia lamblia growth inhibition. shares compounds with Giardia FBPA inh-1. Giardia lamblia trophozoite growth inhibition. Potency, µM (highest dose often 57.5 µM), inactives show at the highest dose activity change, negative = inhibition, actives largely listed as inhibitors. 1,500 tested, 5% active. AID 2785;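 also: potency is read from the fitted curve at half-maximal effect; trophozoites exposed to compound for 48 h at 37 °C; % is scaled to controls: 0 for no effect and ±100 for the full control effect; nearly all actives have a fitted effect of over 70% in size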
# Mammal cell tox – toxic to mammalian cells in Giardia aldolase counter-screen | shares compounds with Giardia FBPA inh-1 | mammalian cell viability counter-screen, qHTS | Potency, µM (doses to about 57.5 µM), without a hit: at the highest dose viability change, negative = toxicity, hits mostly inhibitors | 1,500 tested, 4% active;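 also: Chinese hamster ovary cells used as mammalian cytotoxicity surrogate; viability measured as cellular ATP by luminescence; potency is read from the fitted curve at half-maximal effect; compound exposure lasted 48 h before reading; % is scaled to controls: 0 for no effect and ±100 for the full control effect; nearly all actives have a fitted effect of over 60% in size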
# Giardia FBPA inh-2 – confirmation of Giardia fructose-bisphosphate aldolase inhibitors; shares compounds with Giardia FBPA inh-1; purified Giardia aldolase enzyme activity, qHTS; Potency, µM (doses to about 57.5 µM), inactives show at the top dose activity change, negative = inhibition, most hits filed as inhibitors; 1,500 tested, 5% active; AID 2787; also: potency is read from the fitted curve at half-maximal effect; % is scaled to controls: 0 for no effect and ±100 for the full control effect; nearly all actives have a fitted effect of over 45% in size
# Rabbit aldolase – selectivity test for Giardia aldolase inhibitors: rabbit aldolase; shares compounds with Giardia FBPA inh-1; Rabbit muscle FBPA enzyme inhibition, selectivity counter-screen; Potency, µM (titrated, usually from 57.5 µM), for the others: at the top dose activity, negative = inhibition, usual class: inhibitors; 1,500 tested, 4% active; AID 2794; also: potency is read from the fitted curve at half-maximal effect; % is scaled to controls: 0 for no effect and ±100 for the full control effect; nearly all actives have a fitted effect of over 60% in size
# Target sequence (P00883 whole entry, looked up): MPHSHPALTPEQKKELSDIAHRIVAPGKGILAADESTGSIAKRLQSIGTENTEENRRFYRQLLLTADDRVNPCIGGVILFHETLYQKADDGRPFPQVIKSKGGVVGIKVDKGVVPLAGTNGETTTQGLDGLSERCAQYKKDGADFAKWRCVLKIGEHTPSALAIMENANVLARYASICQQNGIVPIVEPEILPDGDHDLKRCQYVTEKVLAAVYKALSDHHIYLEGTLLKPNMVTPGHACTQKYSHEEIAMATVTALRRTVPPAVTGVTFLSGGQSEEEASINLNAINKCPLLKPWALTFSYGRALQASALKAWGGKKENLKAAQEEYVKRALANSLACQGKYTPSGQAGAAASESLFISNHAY
# GAPDH counter – GAPDH inhibition flagged for Giardia aldolase hits; shares compounds with Giardia FBPA inh-1; GAPDH coupling enzyme counterscreen, biochemical, qHTS; Potency, µM (doses to about 57.5 µM), inactives show at the top dose activity change, negative = inhibition, hits mostly inhibitors; 1,500 tested, 6% active; AID 2795; also: potency is read from the fitted curve at half-maximal effect; % is scaled to controls: 0 for no effect and ±100 for the full control effect; nearly all actives have a fitted effect of over 55% in size
# Active calls of the source: *; ? = inconclusive; · = no result given; ! = repeats disagree; [ ] = dose if it differs, or a comment. Unless noted, calls follow the shape of the dose curve; as a rule, active = well fitted curve in the direction sought with a large enough effect; inconclusive = small, poorly fitted or top-dose-only effect, or another doubt; inactive = no such curve, though single readings can be large; an effect the other way counts as inactive or inconclusive.
SMILES,Giardia FBPA inh-1,LmPK inhibitor,Shiga toxin inh,NS1 function inh,Cycloheximide cs,Giardia growth,Mammal cell tox,Giardia FBPA inh-2,Rabbit aldolase,GAPDH counter
O=C(NC(=S)Nc1cccnc1Cl)c1ccc(Cl)cc1,13µM*,0%,114*,-44%,50*,-21%,-5%,2%,4%,-1%
CCC1(C)Cc2c(C#N)c(N)sc(=S)c2CO1 (centres undefined),2.2µM*,8%,-15,?,-5,6%[10.4 µM],-6%,-17%,-6%,-13%
Cn1nnc(NC(=S)NC(=O)c2cccs2)n1,2µM*,-2%,29,16%,11,-8%,4%,-1%,7%,7%
O=C(NCCCN1CCCC1)[C@H](CSCc1ccccc1)N1Cc2ccccc2C1=O,18µM*,6%,-26,1%,-3,-3%[10.4 µM],-29%,11%,2%,17%
CC(C)(C)CC(C)(C)NCC(=O)Nc1c2c(nc3ccccc13)CCC2,4.5µM*,3%,-17,2%,-1,73%,3%,7%,12%,10%
CC(C)OC(=O)Nc1ccc2c(c1)N(C(=O)N1CCN(C)CC1)c1ccccc1CC2,16µM*,?,16,-3%,30*,8.9µM*,1.8µM*,2%,9%,6%
COc1cc(NC(C)CCc2ccccc2)cc(OC)c1OC (centres undefined),13µM*,-2%,-8,?,-3,-10%[10.4 µM],-25%,?,?,?
CCOC(=O)CCC(=O)Nc1ccc(S(=O)(=O)Nc2cc(OC)nc(OC)n2)cc1,-18%,8%,-21,-4%,-4,·,·,·,·,·
O=C(/C=C/c1ccccc1Cl)N(Cc1ccc(Cl)cc1)C1CCS(=O)(=O)C1 (centres undefined),2%,-1%,-5,?,4,·,·,·,·,·
Cc1ccc(Nc2cc(C)nn2-c2nc(C)cc(=O)[nH]2)cc1,-28%,3%,-16,-151%,10,?,2.9µM*,-4%,-14%,-26%
COc1ccc(N2CCN(c3n[nH]c(N)n3)CC2)cc1,4%,4%,-3,-4%,6,·,·,·,·,·
COC(=O)CC1C(=O)NCCN1C(=S)NC(=O)c1sc2ccccc2c1Cl (centres undefined),16µM*,3%,-6,-1%,-1,13%,3%,5%,8%,12%
CC(=Nc1ccccc1C)C1=C(O)CSC1=O,-17%,0%,-6,-3%,1,·,·,·,·,·
COCCCNC(=O)C1Cc2cc(S(=O)(=O)N3CCCC3)ccc2N1C(C)=O (centres undefined),·,-5%,8,-2%,1,·,·,·,·,·
COc1ccc2c(c1OC)C(=O)N(c1nc(SC)n[nH]1)C2=O,16µM*,-9%,5,-8%,-1,19%,6%,-2%,2%,-18%
CCCCOCCCNc1ncnc2c1[nH]c1ccccc12,-4%,9%,-6,-22%,-3,·,·,·,·,·
O=C(CNCc1cccnc1)Nc1cc(C(F)(F)F)ccc1N1CCOCC1,7.9µM*,-16%,-8,0%,-4,?,-11%,-3%,-4%,4%
O=C(NCC1CCCO1)c1ccc(Br)s1 (centres undefined),·,-1%,39,-3%,8,·,·,·,·,·
CCn1c(CSc2n[nH]c(N)n2)nc2cc(C(=O)O)ccc21,16µM*,0%,-3,·,1,21%,-4%,-10%,-5%,-1%
CCOC(=O)Cc1csc(NC(=S)NC(=O)c2cccc([N+](=O)[O-])c2)n1,4.5µM*,1%,-6,9%,-3,?,4%,12%,4%,11%
O=C(O)CSCC(=O)Nc1ccc(C(=O)O)cc1,8%,3%,20,3%,11,·,·,·,·,·
CCn1c(SCC(=O)c2ccc(O)c(O)c2)nnc1-c1ccccc1OC,3.2µM*,0%,8,11%,-2,?,-1%,-24%,-18%,0%
Cc1noc(C)c1-c1cc(N(C)C)ncn1,-1%,·,·,·,·,·,·,·,·,·
COCC1CCN(C(=O)C2CCC(=O)N(CCc3cccc(F)c3)C2)CC1 (centres undefined),·,2%,26,4%,9,·,·,·,·,·
O=C(NC1=NCCS1)c1ccncc1,-3%,-3%,8,?,-2,·,·,·,·,·
SMILES,Giardia FBPA inh-1,LmPK inhibitor,Shiga toxin inh,NS1 function inh,Cycloheximide cs,Giardia growth,Mammal cell tox,Giardia FBPA inh-2,Rabbit aldolase,GAPDH counter
CC(C)(C)NC(=S)/N=C(\N)N[N+](=O)[O-],16µM*,4%,-3,·,-3,30%,14%,14%,14%,14%
CC(C)n1nnnc1SCC(=O)Nc1ccccc1F,4%,-11%,-5,1%,0,·,·,·,·,·
COc1ncc2nc(-c3cccc(C#N)c3)c(=O)n(CCC#N)c2n1,0%,·,·,·,·,·,·,·,·,·
CC(C)OC(=O)CC1C(=O)NCCN1C(=S)NC(=O)c1ccccc1 (centres undefined),11µM*,3%,24,15%,19,-13%,11%,7%,5%,8%
O=C(NCc1ccco1)C1CC(c2cc(C(F)(F)F)cc(C(F)(F)F)c2)=NO1 (centres undefined),-5%,1%,-7,7%,-8,·,·,·,·,·
CCc1ccc(NC(=O)NNC(=O)c2cc3ccccc3cc2O)cc1,8%,-9%,6,5%,-3,·,·,·,·,·
O=C(NNC(=O)c1ccccn1)c1cccc([N+](=O)[O-])c1,10µM*,0%,8,·,8,?,?,-1%,-6%,-26%
CCOc1ccc(N2C(=O)NC(=O)/C(=C\c3ccc(N4CCOCC4)cc3C)C2=O)cc1,-5%,-1%,6,11%,5,·,·,·,·,·
COc1ccc(Nc2cc(C)c3ccc(O)cc3n2)cc1,-25%,2%,52*,-7%,46*,-1%[38.3 µM],12%,?,?,?
Nc1nc(=S)n(-c2ccccc2)[nH]1,7.1µM*,4%,10,·,10,19%,-1%,2%,5%,9%
COc1cc(OC)cc(C(=O)NNC(=S)NC(=O)c2cccnc2)c1,2µM*,3%,14,-26%,-1,16µM*,7%,13%,9%,14%
